In PubChem BioAssay (Tox21):
Results filed as inconclusive are left out. A call without a number means that no potency is given here. The source made the active and inactive calls. Calls follow the shape of the dose curve; as a rule, active = well fitted activation curve with a large enough effect in the repeat runs; inconclusive = weak or mixed curves; inactive = no such curve, though single readings can be large or run the other way.

Assay: qHTS assay for small molecules that induce genotoxicity in human embryonic kidney cells expressing luciferase-tagged ATAD5 (AID 651632); also: nearly all actives have a fitted effect of over 15% in size
Conditions: HEK293T ATAD5-luciferase induction, 16 h; series mostly up to 83.3 µM
Source text: U.S. Tox21 Program National Center for Advancing Translational Sciences [NCATS] NIH Chemical Genomics Center [NCGC] U.S. Environmental Protection Agency [EPA] National Institutes of Environmental Health Sciences [NIEHS] National Toxicology Program [NTP] U.S. Food and Drug Administration [FDA] Tox21 Assay Overview: As cancer cells divide rapidly and during every cell division they need to duplicate their genome by DNA replication. The failure to do so results in the cancer cell death. Based on this concept, many chemotherapeutic agents were developed but have limitations such as low efficacy and severe side effects etc. A new cell based assay was developed to find the compounds that effectively block DNA replication either by directly damaging DNA or by inhibiting other cellular mechanisms. Enhanced Level of Genome Instability Gene 1 (ELG1; human ATAD5) protein levels increase in response to various types of DNA damage. Using a luciferase reporter-gene tagged with ATAD5, a cell-based assay [developed by Kyungjae Myung, NHGRI, NIH] was used to measure the induction of ATAD5 in human embryonic kidney cells (HEK293T). So, increase in luciferase activity can be used to identify the compounds that cause genetic stress.
Tox21 Assay Protocol Summary: For genotoxicity screening, 2,000 cells in 5 uL/well were dispensed into white, solid-bottom 1536-well plates using a Multidrop Combi (Thermo Scientific) dispenser. Following transfer of 23 nL compound or DMSO vehicle by a pin tool, the plates were incubated 16 hr at 37C and 5% CO2. 5 ul Amplite (AAT Bioquest, Inc.) was then added to each plate and following 30 min incubation at room temperature, luciferase activity was quantified on a ViewLux CCD-based plate reader.
Potency is read from the fitted curve at half-maximal effect.

Compound	Potency
CC(C)CN(C[C@@H](O)[C@H](Cc1ccccc1)NC(=O)O[C@H]1CO[C@H]2OCC[C@H]21)S(=O)(=O)c1ccc(N)cc1	inactive
OC[C@H]1O[C@@H](n2cnc3c2NC=NC[C@H]3O)C[C@@H]1O	inactive
N#CC(c1ccc(Cl)cc1)c1c(Cl)cc(-n2ncc(=O)[nH]c2=O)cc1Cl (stereo not given)	inactive
CO[C@H]1C=CO[C@@]2(C)Oc3c(C)c(O)c4c(O)c(c5c(nc6cc(C)ccn65)c4c3C2=O)NC(=O)/C(C)=C\C=C[C@H](C)[C@H](O)[C@@H](C)[C@@H](O)[C@@H](C)[C@H](OC(C)=O)[C@@H]1C	inactive
CCCN(CC)C(CC)C(=O)Nc1c(C)cccc1C (stereo not given)	inactive
CC[C@@H](C(=O)O)[C@@H]1O[C@@H]([C@@H](C)[C@H](O)[C@H](C)C(=O)[C@H](CC)[C@H]2O[C@]3(C=C[C@@H](O)[C@]4(CC[C@@](C)([C@H]5CC[C@](O)(CC)[C@H](C)O5)O4)O3)[C@H](C)C[C@@H]2C)[C@@H](C)C[C@@H]1C	inactive
CN=C1C=CC(=C(c2ccc(N(C)C)cc2)c2ccc(N(C)C)cc2)C=C1	inactive
Cc1cccc(C)c1NC(=O)NC1=CCCN1C	inactive
CC1(O)CCC(C(C)(C)O)CC1 (stereo not given)	inactive
CN(C)CCOc1ccccc1Cc1ccccc1 (tested in a mixture with another compound)	inactive
O=C(O)c1nc(=O)[nH]c(=O)[nH]1	inactive
O=C1CCC(=O)N1CO	inactive
CC(C)C[C@H](NC(=O)[C@@H](Cc1c[nH]c2ccccc12)NC(=O)[C@H](Cc1ccc(O)cc1)NC(=O)[C@H](CO)NC(=O)[C@H](Cc1c[nH]c2ccccc12)NC(=O)[C@H](Cc1cnc[nH]1)NC(=O)[C@@H]1CCC(=O)N1)C(=O)N[C@@H](CCCN=C(N)N)C(=O)N1CCC[C@@H]1C(=O)NCC(N)=O	inactive
C[C@H]1C[C@@H]2[C@H]([C@@H](O)C[C@@]3(C)[C@H]2CC[C@]3(O)C(=O)COC(=O)CCC(=O)O)[C@@]2(C)C=CC(=O)C=C12	inactive
CCCOc1cc(N)ccc1C(=O)OCCN(CC)CC	inactive
CC(=O)[C@@]1(O)CC[C@H]2[C@@H]3C=C(Cl)C4=CC(=O)CC[C@]4(C)[C@H]3CC[C@@]21C	inactive
CCN(CC)CCCC(C)Nc1cc(/C=C/c2ccccc2Cl)nc2cc(Cl)ccc12 (stereo not given)	inactive
CN[C@H]1CCc2cc(OC)c(OC)c(OC)c2-c2ccc(OC)c(=O)cc21	0.237 µM (active)
Cc1cc(-c2ccc(N=Nc3c(S(=O)(=O)O)cc4cc(S(=O)(=O)O)cc(N)c4c3O)c(C)c2)ccc1N=Nc1c(S(=O)(=O)O)cc2cc(S(=O)(=O)O)cc(N)c2c1O	inactive
CCC(=O)O[C@H]1CC[C@H]2[C@@H]3CCc4cc(O)ccc4[C@H]3CC[C@]12C	inactive

Compound	Potency
C[N@+]12CCCC[C@@H]1CCC(=C(c1cccs1)c1cccs1)C2	inactive
CCCCC[C@H](O)/C=C/[C@H]1[C@H](O)CC(=O)[C@@H]1CCCCCCC(=O)O	inactive
C[C@H]1[C@@H](OC(=O)CCC(=O)O)O[C@@H]2OC3(C)CC[C@H]4[C@H](C)CC[C@@H]1[C@@]24OO3	inactive
CC(Oc1ccccc1)C(=O)N[C@@H]1C(=O)N2[C@@H]1SC(C)(C)[C@@H]2C(=O)O (stereo not given in full)	inactive
CCN(CC)CCOc1ccc(-c2nc3cc(Cl)ccc3s2)cc1	inactive
CC1(C)S[C@@H]2[C@H](NC(=O)C(C(=O)Oc3ccc4c(c3)CCC4)c3ccccc3)C(=O)N2[C@H]1C(=O)O (stereo not given in full)	inactive
C=CCOc1ccc(CC(=O)O)cc1Cl	inactive
O=C1NCCN1c1ncc([N+](=O)[O-])s1	inactive
CCCCC/C=C\CCC(=O)N[C@H]1[C@H](Oc2c3cc4cc2Oc2ccc(cc2Cl)[C@@H](O[C@@H]2O[C@H](CO)[C@@H](O)[C@H](O)[C@H]2NC(C)=O)[C@@H]2NC(=O)[C@H](NC(=O)[C@@H]4NC(=O)[C@H]4NC(=O)[C@@H](Cc5ccc(c(Cl)c5)O3)NC(=O)[C@H](N)c3ccc(O)c(c3)Oc3cc(O)cc4c3)c3ccc(O)c(c3)-c3c(O[C@H]4O[C@H](CO)[C@@H](O)[C@H](O)[C@@H]4O)cc(O)cc3[C@@H](C(=O)O)NC2=O)O[C@H](CO)[C@@H](O)[C@@H]1O	inactive
COc1cc(Br)c(C[N+]2(CCOCCC3CCC4CC3C4(C)C)CCOCC2)cc1OC (stereo not given)	inactive
O=C(/C=C/c1cccc(F)c1)NC1CC1	inactive
CC#CCC(C)[C@H](O)/C=C/[C@@H]1[C@H]2c3cccc(CCCC(=O)O)c3O[C@H]2C[C@H]1O (stereo not given in full)	inactive
COC(=O)[C@H]1[C@H]2C[C@@H]3c4[nH]c5ccccc5c4CCN3C[C@H]2C[C@@H](OC(=O)c2cc(OC)c(OC)c(OC)c2)[C@@H]1OC	inactive
CC(C)CCCC(C)NC(C)C (stereo not given)	inactive
CCCCCCCCCCCCCCCC(=O)OC[C@@H](O)[C@H]1OC[C@H](O)[C@H]1O	inactive
O=C(O)CN(CC(=O)O)CC1=CC2C(=CC1=O)Oc1cc(O)c(CN(CC(=O)O)CC(=O)O)cc1C21OC(=O)c2ccccc21 (stereo not given)	inactive
CN1[C@@H]2CC[C@H]1CC(OC(c1ccccc1)c1ccccc1)C2 (stereo not given in full)	inactive
CNCC(O)c1ccc(OC(=O)C(C)(C)C)c(OC(=O)C(C)(C)C)c1 (stereo not given)	inactive
CO[C@H]1C[C@@H]2CC[C@@H](C)[C@@](O)(O2)C(=O)C(=O)N2CCCC[C@H]2C(=O)O[C@H]([C@H](C)C[C@@H]2CC[C@@H](OCCO)[C@H](OC)C2)CC(=O)[C@H](C)/C=C(\C)[C@@H](O)[C@@H](OC)C(=O)[C@H](C)C[C@H](C)/C=C/C=C/C=C/1C	inactive
NCCCC[C@H](NC(=O)[C@@H]1CCCN1C(=O)[C@@H]1CSSC[C@H](N)C(=O)N[C@@H](Cc2ccccc2)C(=O)N[C@@H](Cc2ccccc2)C(=O)N[C@@H](CCC(N)=O)C(=O)N[C@@H](CC(N)=O)C(=O)N1)C(=O)NCC(N)=O	inactive
